In the supplement of paper PMC8728848:
The entries come from a sample that favours the strongest signals as a whole.

Tests used:
Assay in all cases: glycan array binding signal (z-score within array); higher = stronger binding
Settings in all cases: glycan notation: IUPAC condensed, linker removed
[1] = molecular target: Fuc(a1-2)Gal(b1-3)GalNAc(a1-3)[Fuc(a1-2)]Gal(b1-4)Glc
Outline: (§1)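 From the Consortium for Functional Glycomics database, 3228 arrays were curated, keeping only those whose protein sequence was available. Binding is given as a within-array Z-score averaged across arrays sharing a protein sequence and across linkers. Negative Z-scores can be read as non-binding.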

[2] = molecular target: Fuc(a1-2)Gal(b1-3)GlcNAc(b1-3)[Fuc(a1-2)Gal(b1-3)GlcNAc(b1-6)]GalNAc
Outline: as §1

[3] = molecular target: Fuc(a1-2)Gal(b1-4)Fuc(a1-3)]GlcNAc(b1-2)Man(a1-3)[Fuc(a1-2)Gal(b1-4)[Fuc(a1-3)]GlcNAc(b1-2)Man(a1-6)]Man(b1-4)GlcNAc(b1-4)GlcNAc
Outline: as §1

[4] = molecular target: Fuc(a1-2)Gal(b1-4)GlcNAc(b1-2)Man(a1-3)[Fuc(a1-2)Gal(b1-4)GlcNAc(b1-2)Man(a1-6)]Man(b1-4)GlcNAc(b1-4)GlcNAc
Outline: as §1

[5] = molecular target: Fuc(a1-2)Gal(b1-4)GlcNAc(b1-2)Man(a1-3)[Fuc(a1-2)Gal(b1-4)GlcNAc(b1-2)Man(a1-6)]Man(b1-4)GlcNAc(b1-4)[Fuc(a1-6)]GlcNAc
Outline: as §1

[6] = molecular target: Fuc(a1-2)Gal(b1-4)GlcNAc(b1-3)Gal(b1-4)GlcNAc(b1-2)Man(a1-3)[Fuc(a1-2)Gal(b1-4)GlcNAc(b1-3)Gal(b1-4)GlcNAc(b1-2)Man(a1-6)]Man(b1-4)GlcNAc(b1-4)GlcNAc
Outline: as §1

[7] = molecular target: Fuc(a1-2)Gal(b1-4)GlcNAc(b1-6)GalNAc
Outline: as §1

[8] = molecular target: Fuc(a1-2)[Gal(a1-4)]Gal(b1-4)GlcNAc
Outline: as §1

[9] = molecular target: Fuc(a1-2)[GalNAc(a1-3)]Gal(b1-3)GlcNAc
Outline: as §1

[10] = molecular target: Fuc(a1-2)[GalNAc(a1-3)]Gal(b1-4)[Fuc(a1-3)]GlcNAc
Outline: as §1

[11] = molecular target: Fuc(a1-2)[GalNAc(a1-4)]Gal(b1-4)GlcNAc
Outline: as §1

[12] = molecular target: Fuc(b1-3)GlcNAc
Outline: as §1

[13] = molecular target: Gal(a1-3)Gal(b1-3)GlcNAc(b1-3)GalNAc
Outline: as §1

[14] = molecular target: Gal(a1-3)Gal(b1-4)Glc
Outline: as §1

[15] = molecular target: Gal(a1-3)GalNAc
Outline: as §1

[16] = molecular target: Gal(b1-3)GalNAc(b1-3)Gal
Outline: as §1

[17] = molecular target: Gal(b1-3)[Fuc(a1-4)]GlcNAc(b1-6)GalNAc
Outline: as §1

[18] = molecular target: Gal(b1-3)[GlcNAc(b1-6)]GalNAc
Outline: as §1

[19] = molecular target: Gal(b1-4)GlcNAc
Outline: as §1

[20] = molecular target: Gal(b1-4)GlcNAc(b1-2)Man(a1-3)[Gal(b1-4)GlcNAc(b1-2)Man(a1-6)][Gal(b1-4)GlcNAc(b1-4)]Man(b1-4)GlcNAc(b1-4)[Fuc(a1-6)]GlcNAc
Outline: as §1

[21] = molecular target: Gal(b1-4)GlcNAc(b1-3)Gal(b1-4)GlcNAc(b1-3)Gal(b1-4)GlcNAc(b1-2)Man(a1-3)[Gal(b1-4)GlcNAc(b1-3)Gal(b1-4)GlcNAc(b1-3)Gal(b1-4)GlcNAc(b1-2)Man(a1-6)]Man(b1-4)GlcNAc(b1-4)[Fuc(a1-6)]GlcNAc
Outline: as §1

[22] = molecular target: Gal(b1-4)GlcNAc(b1-3)Gal(b1-4)GlcNAc(b1-3)Gal(b1-4)GlcNAc(b1-3)Gal(b1-4)GlcNAc(b1-2)Man(a1-3)[Gal(b1-4)GlcNAc(b1-3)Gal(b1-4)GlcNAc(b1-3)Gal(b1-4)GlcNAc(b1-3)Gal(b1-4)GlcNAc(b1-2)Man(a1-6)]Man(b1-4)GlcNAc(b1-4)GlcNAc
Outline: as §1

[23] = molecular target: Gal(b1-4)GlcNAc(b1-3)Gal(b1-4)GlcNAc(b1-3)Gal(b1-4)GlcNAc(b1-3)Gal(b1-4)GlcNAc(b1-2)Man(a1-3)[Gal(b1-4)GlcNAc(b1-3)Gal(b1-4)GlcNAc(b1-3)Gal(b1-4)GlcNAc(b1-3)Gal(b1-4)GlcNAc(b1-2)Man(a1-6)]Man(b1-4)GlcNAc(b1-4)[Fuc(a1-6)]GlcNAc
Outline: as §1

[24] = molecular target: Gal(b1-4)GlcNAc(b1-3)Gal(b1-4)GlcNAc(b1-3)Gal(b1-4)GlcNAc(b1-3)Gal(b1-4)GlcNAc(b1-2)[Gal(b1-4)GlcNAc(b1-3)Gal(b1-4)GlcNAc(b1-3)Gal(b1-4)GlcNAc(b1-3)Gal(b1-4)GlcNAc(b1-6)]Man(a1-6)[Gal(b1-4)GlcNAc(b1-3)Gal(b1-4)GlcNAc(b1-3)Gal(b1-4)GlcNAc(b1-3)Gal(b1-4)GlcNAc(b1-2)Man(a1-3)]Man(b1-4)GlcNAc(b1-4)[Fuc(a1-6)]GlcNAc
Outline: as §1

[25] = molecular target: Gal(b1-4)GlcNAc(b1-3)Gal(b1-4)GlcNAc(b1-3)Gal(b1-4)GlcNAc(b1-3)Gal(b1-4)GlcNAc(b1-3)Gal(b1-4)GlcNAc(b1-2)Man(a1-3)[Gal(b1-4)GlcNAc(b1-3)Gal(b1-4)GlcNAc(b1-3)Gal(b1-4)GlcNAc(b1-3)Gal(b1-4)GlcNAc(b1-3)Gal(b1-4)GlcNAc(b1-2)Man(a1-6)]Man(b1-4)GlcNAc(b1-4)GlcNAc
Outline: as §1

B1: DrGal3 (Danio rerio) (protein)
chain: MDLSDALDAPPQQNNQQAGGPVWPGQPANPVWPGQPANPTWPGQPNQPAWPGQPNQQWPGQPGQPTAPGWPGPAPQTGPYGAPGQAPQVLTVPLDFPLQNGAYNKMLITINGEVKPNAKQFTVNLRRGNDIAFHINPRFSEGGKPVIVRNSMIGNNWGREERELPSFPFVPGKPFEMKILITDTEYKVAVNKSHLLEFKHRVFELNQITGLSIYNDVTLSTVNVETLQ
In the case of B1, the “glycan array binding signal (z-score)” value [1] is reported as -0.254, the “glycan array binding signal (z-score)” value [2] is reported as -0.164 and the “glycan array binding signal (z-score)” value [3] is reported as -0.125. The “glycan array binding signal (z-score)” value [4] was -0.218, the “glycan array binding signal (z-score)” value [5] was -0.209 and the “glycan array binding signal (z-score)” value [6] was 1.52. For the same binder, the “glycan array binding signal (z-score)” value [7] was -0.25, the “glycan array binding signal (z-score)” value [8] was -0.087 and the “glycan array binding signal (z-score)” value [9] was -0.212. For the same binder, the “glycan array binding signal (z-score)” value [10] was -0.206, the “glycan array binding signal (z-score)” value [11] was -0.233 and the “glycan array binding signal (z-score)” value [12] was -0.277. The “glycan array binding signal (z-score)” value [13] was -0.287, the “glycan array binding signal (z-score)” value [14] was -0.233 and the “glycan array binding signal (z-score)” value [15] was -0.007. For the same binder, the “glycan array binding signal (z-score)” value [16] was -0.183, the “glycan array binding signal (z-score)” value [17] was -0.208 and the “glycan array binding signal (z-score)” value [18] was -0.231. For the same binder, the “glycan array binding signal (z-score)” value [19] was -0.237, the “glycan array binding signal (z-score)” value [20] was -0.247 and the “glycan array binding signal (z-score)” value [21] was 4.37. The “glycan array binding signal (z-score)” value [22] was 4.2, the “glycan array binding signal (z-score)” value [23] was 5.59 and the “glycan array binding signal (z-score)” value [24] was 4.6. The “glycan array binding signal (z-score)” value [25] was 6.65.
